The panel holds about 83,000 compounds, 20% with a hit somewhere; the sample as a whole holds those more often.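 Treatment: one concentration, 48 hours, 96-well format. Scoring: percent growth, with anything below 10 considered active.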 Values without a mark were called inactive. Calls of active or inactive are those of the source.
The molecules below were run on MDA-MB-468 breast (assay: NCI-60 one-dose screen, 48 h (100 = growth as untreated, 0 = no growth, -100 = all killed)). Conditions: 10 µM unless noted.

Row | Compound | growth
1 | NC(=O)c1cc(I)ccc1NC(=O)COc1ccc(Cl)cc1Cl | 71.7%
2 | Cc1ccccc1CCO | 97.5%
3 | NC(=O)c1ccc[n+]([C@@H]2O[C@H](COP(=O)([O-])OP(=O)(O)OC[C@H]3O[C@@H](n4cnc5c(N)ncnc54)[C@H](O)[C@@H]3O)[C@@H](O)[C@H]2O)c1 | 122%
4 | CC(CNC(Cc1ccccc1)c1ccccc1)NC(Cc1ccccc1)c1ccccc1 (stereo not given) | 14.5%
5 | CC1(C)OC2=C(CC1Br)C(=O)C(=O)c1ccccc12 (stereo not given) | -87.1% (active)
6 | COc1ccc(-c2c(-c3cc4c(c(OC)c3OC)OCO4)noc2N)cc1 | -6.43% (active)
7 | COc1ccc(N2CCN(c3nc(-c4cc(OC)c(OC)c(OC)c4)nc4ccccc34)CC2)cc1 | 76.2%
8 | NNC(=O)Oc1c(Cl)cc(Cl)cc1[N+](=O)[O-] | 112%
9 | O=c1[nH]nc(-c2ccc(Cl)cc2)cc1Cc1cccc([N+](=O)[O-])c1 | 102%
10 | Oc1ccc(CSc2nnc(-c3ccccc3)n2-c2ccccc2)c2cccnc12 | -2.77% (active)
11 | COc1ccc2nc(C)cc(Nc3ccccc3O)c2c1 | 63.5%
12 | COC(=O)[C@@H](NC(=O)NC(=O)NC(=O)CI)C(C)C | 71.6%
13 | COc1ccccc1NC(=O)Cn1cc(CN2CCN(c3ccnc4cc(Cl)ccc34)CC2)nn1 | 80.8%
14 | Nc1ncc(-c2ccc(C(F)(F)F)cc2)c(NC2CCCCCC2)n1 | -3.25% (active)
15 | Cc1ccc(Sc2oc(-c3ccc(C)cc3)nc2[P+](c2ccccc2)(c2ccccc2)c2ccccc2)cc1 | -36.5% (active)
16 | CCN(C(=O)CCl)C(C)(C)C(SSSC(c1ccc(Cl)cc1)C(C)(C)N(CC)C(=O)CCl)c1ccc(Cl)cc1 (stereo not given) | 5.76% (active)
17 | COc1cc(-c2c3sc(=O)[nH]c3nc3c2c(=O)[nH]n3C(C)C)cc2c1OCO2 | 92.3%
18 | O=c1[nH]c(N2CCC(Cc3ccccc3)CC2)nc2sc3c(c12)CCCC3 | 104%
19 | CCCCCc1ccc(S(=O)(=O)Nc2cc(-c3csc(NC(=O)CN4CCN(C)CC4)n3)ccc2OC)cc1 | 35.2%
20 | COc1ccc(/C=C(\c2cc(OC)c(OC)c(OC)c2)c2nnc(-c3cccs3)o2)cc1 | 77.7%

Row | Compound | growth
21 | Oc1ccc(CN(Cc2ccc(C(F)(F)F)cc2)Cc2ccc(O)c3ncccc23)c2cccnc12 | 4.04% (active)
22 | CCCC1Cc2cc(-n3nc(C)c4c3CC(C)(C)CC4=O)cc(NC3CCC(O)CC3)c2C(=O)N1 (stereo not given) | -8.54% (active)
23 | CN1C(=O)/C(=C/C=C/c2ccco2)SC1=S | 5.83% (active)
24 | COc1ccc(S(=O)(=O)n2cc(C3OC(c4cc(OC)c(OC)c(OC)c4)=NN3C(C)=O)c3ccccc32)cc1OC (stereo not given) | 105%
25 | N#Cc1c(Nc2ccc(F)cc2)n[nH]c1-c1cccs1 | 98.4%
26 | Cn1cc(-c2ccc3nc(-c4ccc(CC(=O)ONc5cc(C(C)(C)C)on5)cc4)cnc3c2)cn1 | 45.8%
27 | NCCCNc1nc2ccccc2c2c(=O)c3cc(Cl)ccc3sc12 | -19.1% (active)
28 | Brc1ccc(-c2nn(-c3ccccc3)cc2-c2nn[nH]n2)s1 | 98.8%
29 | CCCCC[C@H]1C/C=C2/C(=O)C=C[C@@H]2C/C=C\CCCC(=O)O1 | -50.6% (active)
30 | CC[C@@H]1C(=O)N(C)c2cnc(Nc3ccc(C(=O)NC4CCN(C)CC4)cc3OC)nc2N1C1CCCC1 | -33.3% (active)
31 | C=CCSc1n[nH]c(-c2cccs2)n1 | 95.6%
32 | O=c1onc(-c2ccccc2)c2ccccc12 | 108%
33 | CS(=O)(=O)c1ccc2c(c1)c1c(n2S(=O)(=O)c2ccc(Cl)cc2)CCCC1 | 42.3%
34 | Nc1c(-c2nc3ccccc3c(=O)[nH]2)nnn1-c1ccc(Cl)cc1 | 105%
35 | COc1cccc(C(=O)NCCNc2cc(-c3cn(-c4ccccc4)nc3-c3cccc(OC)c3)ccn2)c1 | 48.9%
36 | C=C1C(=O)O[C@H]2[C@H](O)[C@@H](C)CCC/C(C)=C/CC[C@@]3(C)O[C@@H]3C[C@@H]12 | 61.4%
37 | O=C(NNc1nc2cc(F)c(F)cc2n2c(CN3CC4CNCC4C3)ccc12)c1ncccn1 (stereo not given) | -10.6% (active)
38 | N#Cc1c(-c2ccccc2)nc(SCC(=O)N2CCN(c3ccccc3)CC2)[nH]c1=O | 106%
39 | COc1ccc(OC)c(/C=C2\Oc3cc(OCCN4CCCC4)ccc3C2=O)c1 | 98.9%
40 | O=C1C(Cl)=C(N/N=c2/[nH][nH]/c(=N/NC3=C(Cl)C(=O)c4ccccc4C3=O)c3ccccc23)C(=O)c2ccccc21 | 62.9%

From PubChem BioAssay (NCI)
